Assay results: PubChem BioAssay (NCATS)
Inconclusive results are not listed. Calls of active or inactive are those of the source. Calls follow the shape of the dose curve; as a rule, active = well fitted curve in the direction sought with a large enough effect; inconclusive = small, poorly fitted or top-dose-only effect, or another doubt; inactive = no such curve, though single readings can be large; an effect the other way counts as inactive or inconclusive.

Experiments:
[1] = test system: NIH3T3; test: qHTS assay to identify novel small-molecules to repurpose for Merkel cell carcinoma treatment (AID 1296009); details: MCC and control cell lines, CellTiter-Glo viability, 72 h; at 44.8 µM (top of the series) unless noted; also: nearly all actives have a fitted effect of over 60% in size
Outline: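 After compound transfer in DMSO, plates were kept 72 hr at 37 degree celsius. Luminescent ATP signal from CellTiter-Glo served as viability measure, normalized against DMSO and no-cell controls.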

[2] = test system: C33A; test: Primary qHTS to identify gynecologic anti-cancer compounds using libraries of approved drugs and bioactive compounds (AID 1345084); details: Gynecologic cancer cell panel viability, ATPlite luminescence, 48 h; series mostly up to 57.5 µM; also: nearly all actives have a fitted effect of over 55% in size; also: potency is read from the fitted curve at half-maximal effect
Outline: (§1)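 Luminescence from the ATPlite ATP-monitoring reagent indicates viable cell number; lower signal means cytotoxicity. Cells received compound 16 h after seeding and were exposed for 48 h across five concentrations.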

[3] = test system: CAOV3; test: as above; details: Gynecologic cancer cell panel viability, ATPlite luminescence, 48 h; series mostly up to 57.5 µM
Outline: as §1

[4] = test system: CASKI; test: as above; details: Gynecologic cancer cell panel viability, ATPlite luminescence, 48 h; series mostly up to 57.5 µM
Outline: as §1

[5] = test system: Es-2; test: as above; details: Gynecologic cancer cell panel viability, ATPlite luminescence, 48 h; series mostly up to 57.5 µM
Outline: as §1

[6] = test system: HeLa; test: as above; details: Gynecologic cancer cell panel viability, ATPlite luminescence, 48 h; series mostly up to 57.5 µM
Outline: as §1

[7] = test system: Hek293T; test: as above; details: Gynecologic cancer cell panel viability, ATPlite luminescence, 48 h, control line for the selectivity index; series mostly up to 57.5 µM
Outline: as §1

[8] = test system: JEG-3; test: as above; details: Gynecologic cancer cell panel viability, ATPlite luminescence, 48 h; series mostly up to 57.5 µM
Outline: as §1

[9] = test system: OV90; test: as above; details: Gynecologic cancer cell panel viability, ATPlite luminescence, 48 h; series mostly up to 57.5 µM
Outline: as §1

[10] = test system: PA-1; test: as above; details: Gynecologic cancer cell panel viability, ATPlite luminescence, 48 h; series mostly up to 57.5 µM
Outline: as §1

[11] = test system: Tov-21-G; test: as above; details: Gynecologic cancer cell panel viability, ATPlite luminescence, 48 h; series mostly up to 57.5 µM
Outline: as §1

[12] = test system: Tov112D; test: as above; details: Gynecologic cancer cell panel viability, ATPlite luminescence, 48 h; series mostly up to 57.5 µM
Outline: as §1

[13] = test system: SKOV3; test: as above; details: Gynecologic cancer cell panel viability, ATPlite luminescence, 48 h; series mostly up to 57.5 µM
Outline: as §1

Measured: Potency

C[C@]1(O)CC[C@@H]2C(C(=O)O)=CO[C@@H](O[C@@H]3O[C@H](COC(=O)/C=C/c4ccc(O)c(O)c4)[C@@H](O)[C@H](O)[C@H]3O)[C@@H]21
inactive: [1] inactive [at 17.4 µM] | [2] | [3] | [4] | [5] | [6] | [7] | [8] | [9] | [10] | [11] | [12]

C=C1C(OC(C)=O)CCC2(C)CCC(C(C)(C)O)CC12 (centres undefined)
inactive: [1] | [2] | [3] | [4] | [5] | [6] | [7] | [8] | [10] | [13] | [11] | [12]

Cc1c(Cc2ccc3ccccc3n2)c2cc(F)ccc2n1CC(=O)O
inactive: [1] | [2] | [3] | [4] | [5] | [6] | [7] | [8] | [9] | [10] | [11] | [12]

O=C(COCC(=O)N1CCN(C(c2ccccc2)c2ccccc2)CC1)Nc1ccc(Cl)cc1C(=O)O
inactive: [1] | [2] | [3] | [4] | [5] | [6] | [7] | [8] | [9] | [10] | [11] | [12]

O=C(/C=C/c1ccc(O)c(O)c1)O[C@H]1[C@H](OC2CCCCC2O)O[C@H](CO)[C@@H](O)[C@@H]1O (some centres undefined)
inactive: [1] inactive [at 17.4 µM] | [2] | [3] | [4] | [5] | [7] | [8] | [9] | [11] | [12]
active: [6] 11.2 µM

COC(=O)C1=CO[C@@H](O[C@@H]2O[C@H](CO)[C@@H](O)[C@H](O)[C@H]2O)[C@@H]2[C@@H](C)[C@@H](O)C(O)[C@H]12 (some centres undefined)
inactive: [1] inactive [at 17.4 µM] | [2] | [3] | [4] | [5] | [6] | [7] | [8] | [9] | [10] | [11] | [12]

CCC(C)C1NC(=O)C2C(C)CCN2C(=O)C(CC(O)CO)OC(=O)CCNC(=O)C(C)N(C)C(=O)C(C(C)C)N(C)C1=O (centres undefined)
inactive: [1] inactive [at 17.4 µM] | [2] | [3] | [4] | [5] | [6] | [7] | [8] | [9] | [10] | [11] | [12]

Cc1ccc2[nH]c(=O)c(C3=NN(C(=O)CCC(=O)O)C(c4ccc(Br)cc4)C3)c(-c3ccccc3)c2c1 (centres undefined)
inactive: [1] | [2] | [3] | [4] | [5] | [6] | [7] | [8] | [9] | [10] | [11] | [12]

O=C(O)c1ccnc2cc(-c3nc4ccccc4n3CCN3CCCCC3)sc12
inactive: [1] | [2] | [3] | [4] | [5] | [6] | [7] | [8] | [9] | [10] | [11] | [12]

CC1(C)CC[C@]2(C(=O)O)CC[C@]3(C)C(=CCC4[C@@]5(C)C(=O)C[C@H](O)[C@@](C)(CO)C5CC[C@]43C)[C@@H]2C1 (some centres undefined)
inactive: [1] inactive [at 17.4 µM] | [2] | [3] | [4] | [5] | [6] | [7] | [8] | [9] | [13] | [11] | [12]

Cc1occc1C(=O)n1ccnc1
inactive: [1] | [2] | [3] | [4] | [5] | [6] | [7] | [8] | [9] | [10] | [11] | [12]

COc1cc(O)c2c(c1Cl)CC(C)OC2=O (centres undefined)
inactive: [1] | [2] | [3] | [4] | [5] | [6] | [7] | [8] | [9] | [10] | [11] | [12]

C=CC1(C)C=C2CC[C@H]3[C@@](C)(C(=O)O)CCC[C@]3(C)C2CC1 (some centres undefined)
inactive: [1] | [2] | [3] | [4] | [5] | [6] | [7] | [8] | [9] | [10] | [11] | [12]

CC(C)c1ccc2c(c1)[C@H](O)CC1[C@@](C)(C(=O)O)CCC[C@]21C (some centres undefined)
inactive: [1] | [2] | [3] | [4] | [5] | [6] | [7] | [8] | [9] | [10] | [11] | [12]

C=C1CC23CC1CCC2C12OC(=O)C(C)(C(O)C(O)C1O)C2C3C(=O)O (centres undefined)
inactive: [1] | [2] | [3] | [4] | [5] | [6] | [7] | [8] | [9] | [10] | [11] | [12]
